# About 540 (0.36%) of roughly 150,000 compounds showed an effect of 50% or more. Many of the other results were omitted from the sample, so strong results are more common in it than they were.
# Tested on: Plasmodium falciparum
# Test: Primary screen in NF54 nanoGlo assay, in single point, at 2uM, 72h; a lower Z score goes with more inhibition
# Format: functional, Erythrocyte
# Details: timepoint 72 hour
Structure (SMILES),% Inhibition [%],Z score
COc1cccc([C@H]2CC(O)=Nc3c2ncn3-c2cccnc2)c1OC(C)C,28,-3.13
Cc1nn(-c2nc3ccccc3[nH]2)c(O)c1Cc1ccccc1,63,-1.65
C[C@H]1C(=O)N(C)C[C@@H](COc2ccccc2)N1C(=O)C1CCOCC1,-7,0.87
Cc1nccn1CCNC(=O)c1cc2cccc(Cl)c2n1C,-16,1.43
CC(C)c1cccc(Nc2nc3ccncc3n(C(C)C)c2=O)c1,91,-8.7
O=C(Nc1[nH]c(=O)ncc1F)c1cc(F)c(F)cc1Br,91,-7.85
CCC(=O)N1CCC(NCc2csc3ccccc23)C(CC)C1 (configuration not stated),-13,1.94
CC(C)(C)OC(=O)N1CCN(c2nnc(NC(=O)c3c(F)cccc3F)[nH]2)CC1,-14,1.7
Oc1ccc2ncccc2c1[C@@H](Nc1ccccn1)c1cccc(Br)c1,58,-12.1
C[C@@H]1CN(c2nc(C(F)F)nc3ccc(F)cc23)C[C@H](C)N1,-4,0.64
COc1cccc2c1Oc1c(c(=O)n(-c3ccccc3)n1CC(=O)Nc1cccc(F)c1)C2,-19,1.9
CCNCc1cccc(Cl)c1Cl,4,-0.5
c1ccc(CC2(c3nc(-c4cnccn4)no3)CCC2)cc1,13,-2.33
CCc1cnc(C)nc1N1CCC(N2CC(n3nc(C)cc3C)C2)CC1,6,-1.11
Cc1c([C@@H](NCc2ncccc2O)C(C)C)oc2ccccc12,97,-8.67
Cc1c2c(=O)n(-c3nc4ccccc4s3)n(CC(=O)Nc3ccc(F)cc3)c2cc(=O)n1CCCN1CCOCC1,-30,3.47
Nc1ccc(F)cc1NC(=O)c1coc(-c2ccccc2)n1,-10,1.7
CCCCNC(=O)N1CC[C@H](c2ccn[nH]2)C1,-16,1.68
CCOC(=O)NCCC(=O)NCCC[C@H]1CCCCO1,-4,0.49
c1ccc(C2=NN(c3ccc(-c4cc(-c5ccccc5)[n+](-c5ccccc5)c(-c5ccccc5)c4)cc3)[C@H](c3ccccc3)C2)cc1,91,-14.02
OC1CCCCC1N1CCc2sccc2C1 (configuration not stated),-21,2.66
CCC(=O)Nc1c(S(=O)(=O)c2ccccc2)c2nc3ccccc3nc2n1[C@@H](C)c1ccccc1,-14,1.29
CCC(=O)N(Cc1cccc(F)c1)c1ccc(CC(=O)NCCN2CCCC2)cc1,-2,0.24
C[C@@H](CNC(=O)C(C)(C)C)c1ccccc1,-10,0.9
C[C@@H](NC(=O)c1ccco1)c1ccccc1,0,0.04
CC(C)C(=O)N1CCc2ccc(OCc3nc(C(=O)N(C)Cc4ccccc4)cs3)cc2[C@@H]1c1ccccc1,1,-0.07

Structure (SMILES),% Inhibition [%],Z score
Cc1cc2ncc(-c3nc([C@H]4CCOC(C)(C)C4)no3)c(C)n2n1,-5,0.67
CCC(C)C(NC(=O)C1CCC(C)CC1)C(=O)NC1CCN(Cc2ccccc2)CC1 (configuration not stated),-3,0.32
COc1ccc(N2CCN(Cc3ccc(-c4ccccc4)cc3)CC2)cc1,5,-1
CO[C@@H]1CO[C@H]2[C@@H]1OC[C@@H]2Nc1nccc(-c2ccc3c(c2)OCO3)n1,-2,0.19
COc1ccc(C2=C[C@@H](c3cccc(OC)c3)n3ncc(C(=O)Nc4ccccc4)c3N2)cc1,6,-0.59
CCN(CC)Cc1cn2ccccc2c1C#N,-12,1.72
O=C(CCc1c(F)cccc1Cl)N1CC(Nc2cnccn2)C1,-6,0.7
COc1ccc(CC(=O)N2CC3(C[C@H](N4CCN(C)CC4)CO3)C2)cc1,-7,1.04
Cc1ccccc1C(=O)N(Cc1cccc(F)c1)c1ccc(CC(=O)NCCN2CCCCC2)cc1,58,-4.25
c1cc(N2CC[C@]3(CCOC3)C2)c2sccc2n1,-10,1.52
Cc1cnc(C(=O)NC2CCCCCCC2)cn1,18,-2.33
CN1C(=O)c2ccccc2O[C@H]2CN(Cc3ccccc3)C[C@H]21,-9,1.36
CC1CCCN(C(C)CNC(=O)CCNC(=O)C2CC2C)C1 (configuration not stated),-5,0.79
CC(C)ONC(=O)CCc1cccc(O)c1,-11,1.21
O=C(Nc1ccc(Br)cn1)c1ccc(-c2ccc(Cl)c(Cl)c2)o1,31,-3.51
Cc1ccncc1C(=O)N1CCCN(Cc2ccncc2)[C@H](c2ccccc2)CC(=O)NCC1,-4,0.48
C#CCn1cnc(-c2ccccc2)c1NC(=O)CCc1ccc(C(C)C)cc1,-7,0.8
COc1c(C)cc(C(=O)[C@H]2CCCN(c3cc(N)ncn3)C2)cc1C,78,-15.48
O=C(CN1C(=O)c2ccccc2C1=O)NC1CCN(Cc2ccccc2)CC1,4,-0.5
COCCCN(Cc1ccco1)C[C@H](O)COC(C)(C)C,2,-0.27
Cn1nccc1[C@@H]1CN(C(=O)Nc2nsc3ccccc23)CCO1,-5,0.53
CC(C)Cc1cnc(NC(=O)N[C@@]2(C)CCOC2)s1,8,-1.23
Brc1ccc(-c2csc(Cc3nc(-c4ccc(Br)cc4)cs3)n2)cc1,-3,0.3
CCCCN(CCCNC(=O)[C@H]1CCCN(c2ncnc3onc(C)c23)C1)Cc1ccccc1,5,-0.69
CCc1ocnc1C(=O)NC1CCCCCC1C(=O)OC (configuration not stated),-7,0.61
